Common to all, as to assay: NCI-60 one-dose screen, 48 h (100 = growth as untreated, 0 = no growth, -100 = all killed)
Conditions in all cases: 10 µM unless noted

Experiment [1] has as its system NCI-H23 lung.
Experiment [2] deals with NCI-H226 lung.
The test system of experiment [3] is HOP-62 NSCLC.
Experiment [4] concerns NCI-H460 lung.
Experiment [5] deals with HOP-92 NSCLC.
For experiment [6], the system named is NCI-H522 lung.
The test system of experiment [7] is A549/ATCC NSCLC.
Experiment [8] concerns COLO 205 colon.
For experiment [9], the system named is DU-145 prostate.
Experiment [10] deals with K-562 leukemia.
In experiment [11] the test system is MALME-3M melanoma.
In experiment [12] the test system is MDA-MB-231 breast.
The test system of experiment [13] is RXF 393 renal.
For experiment [14], the system named is SF-268 CNS.
For experiment [15], the system named is SF-295 CNS.
The subject of experiment [16] is SF-539 CNS.
For experiment [17], the system named is UACC-257 melanoma.
Experiment [18] relates to M14 melanoma.
In experiment [19] the test system is 786-0 renal.

About 83,000 compounds went through this panel and 20% of them were active in at least one assay; those are over-represented in the sample as a whole.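 Cells were grown in 96-well plates and exposed to the test compound at a single concentration for 48 hours; results are reported as percent growth, with values below 10 considered active.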 Unmarked numbers belong to inactive results. Active and inactive are the calls of the source.

Consider `CNC(=O)c1cc(Oc2ccc3nc(NC(=O)Nc4ccc(N5CCC(N(C)C)CC5)cc4)sc3c2)ccn1`, for which the growth is 88.1% in experiment [1]; 94.9% in [2]; 93.5% in [3]; 81.6% in experiment [4]; 74.7% in [5]; 117% in experiment [6]. Further, the growth in [7] was 79.8%; in experiment [8], 80%; in [9], 74.1%; in [10] it was 2.09% (active); in [11] it was 56.1%; in experiment [12] it was 85.6%. Besides, the growth in experiment [13] is 61.5%; in [14], 84.7%; in experiment [15], 98.9%; in [16], 73.4%; in experiment [17], 105%; in experiment [18], 94%.
On to `O=C(Nc1nc(-c2ccccc2)cc(-c2ccc(Cl)cc2)n1)c1ccncc1`, for which the growth in experiment [1] was 90.2%; in [2], 93.3%; in experiment [3] it was 97.6%; in experiment [4] it was 98.7%; in [5] it was 89.5%; in [6] it was 86.8%. The growth was 90.5% in [7]; 92.8% in experiment [19]; 103% in experiment [8]; 103% in experiment [9]; 93.5% in [10]; 99.3% in experiment [11]. Besides, the growth is 94.8% in [12]; 85.7% in experiment [13]; 94.5% in experiment [14]; 100% in [15]; 102% in experiment [16]; 104% in experiment [17]. In addition, in [18], the growth was 104%.
In the case of `CC(C)(C)n1cc(-c2ccnc(NCCCNS(=O)(=O)c3cccc4ccccc34)c2)c(-c2cccc(O)c2)n1`, the growth in experiment [1] was 42.1%; in [2], 41%; in [3], 47.7%; in experiment [4], 2.1% (active); in experiment [5], 37.7%; in experiment [6] it was 15.8%. Also, the growth in experiment [7] was 29.2%; in experiment [19], -0.248% (active); in [8], -79.1% (active); in experiment [9], 42.5%; in experiment [10], -4% (active); in [11] it was -19.2% (active). The growth was 11.8% in experiment [12]; 0.843% (active) in experiment [13]; 37.5% in experiment [14]; 8.6% (active) in [15]; 41.8% in experiment [16]; -23.9% (active) in experiment [17]. In addition, in experiment [18], the growth is 2.67% (active).
For `CC1=C(NCCN2CCCC2)C(=O)c2c(OCc3ccc(C(F)(F)F)cc3)cccc2C1=O`, the growth in experiment [1] was 90.2%; in experiment [2] it was 91.3%; in experiment [3], 86.9%; in experiment [4], 68.9%; in experiment [5] it was 32.5%; in experiment [6] it was 100%. Further, the growth in experiment [19] was 67%; in experiment [8] it was 82.4%; in experiment [9] it was 92.1%; in experiment [10], -14.8% (active); in experiment [11] it was 104%; in [12], 81.4%. For the same compound, the growth was 88.5% in experiment [13]; 77.1% in [14]; 76.7% in experiment [15]; 65.1% in [17]; -82.2% (active) in experiment [18].
Consider `CCCCCCCCSC1=CC(=O)C(OC)=C(OC)C1=O`, for which the growth in [1] was 26.6%; in [2], 80.9%; in experiment [4], 45.9%; in experiment [5] it was -31.3% (active); in [6] it was -97.8% (active); in [7], 57.2%. Moreover, the growth in experiment [19] was 61.9%; in experiment [8], 37.1%; in [9], 68.5%; in [10], 3.59% (active); in experiment [11] it was -53.4% (active); in experiment [12], 24.2%. In addition, the growth in experiment [13] was -69.7% (active); in experiment [14] it was 43.6%; in [15], 74.1%; in experiment [17] it was -35.3% (active); in experiment [18], 26.6%.
With `O=C(O)c1ccccc1Nc1cccc(S(F)(F)(F)(F)F)c1`, the growth in [1] is 96.8%; in experiment [2], 88.9%; in experiment [3], 88.4%; in experiment [4], 102%; in experiment [5], 96.1%; in [6], 61.9%. For the same compound, the growth is 84.2% in experiment [7]; 110% in experiment [19]; 104% in experiment [8]; 107% in experiment [9]; 107% in experiment [10]; 101% in experiment [11]. Also, the growth in experiment [12] is 110%; in experiment [13], 116%; in experiment [14], 94.2%; in experiment [15] it was 99.4%; in experiment [17], 102%; in [18] it was 102%.
As to `O=c1cc(-c2ccccc2)[nH]c2ccccc12`, the growth was 39.1% in [1]; 70.2% in [2]; 13.2% in experiment [4]; 38.5% in experiment [5]; -46.9% (active) in experiment [6]; 19.1% in experiment [7]. Also, the growth was 32.3% in experiment [19]; 5.72% (active) in experiment [8]; 17.6% in experiment [9]; 32.6% in [10]; 50% in experiment [11]; 95.6% in experiment [12]. The growth in [13] is 36.1%; in experiment [14], 50.5%; in experiment [15], 16.4%; in experiment [16] it was 4.43% (active); in experiment [18] it was 15.9%.
Take `CC(=O)C1=C(O)C=C2Oc3c(C(=O)/C=C/c4ccccc4)c(O)c(C)c(O)c3[C@]2(C)C1=O`: the growth is 42.4% in experiment [1]; 53.9% in [2]; 40.9% in experiment [4]; 15.5% in [5]; 21.6% in [6]; 15% in experiment [7]. For the same compound, the growth in experiment [19] is 30.7%; in experiment [8], 40.4%; in experiment [9], 57%; in experiment [10], 24.9%; in experiment [11], 74.2%; in experiment [12], 61.2%. The growth in experiment [13] was 62.9%; in [14] it was 35.2%; in experiment [15], 19.5%; in [17], 44.5%; in [18], 36.1%.
